Assay [1] is described as follows: antimalarial activity against Dd2 strain (AID 2302;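 active = growth inhibition above 50% at the single 2 µM test dose, taken to imply half-maximal potency below 2 µM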;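 note: 0% = DMSO untreated growth and 100% = chloroquine plus artemisinin killed control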). The following applies: P. falciparum Dd2 in RBCs, LDH growth readout, 72 h; at 2 µM; active compounds read high.
A short description of assay [2]: HepG2 cytotoxicity, primary screen, cytotoxicity control for P. falciparum antimalarial project, cell-based, ATP luminescence (AID 2303;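 active = inhibition above 50%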;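 note: 0% = DMSO wells and 100% = digitonin-killed cells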). The following applies: HepG2 viability, 24-48 h, at 10 µM, active compounds read high.
Assay [3] concerns the target L-lactate dehydrogenase (Plasmodium falciparum (isolate CDC / Honduras)) (UniProt Q27743). Briefly: PfLDH activity inhibition – cell lysate, 3D7 strain, counter-screen for P. falciparum growth inhibition project (AID 2304).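 Note: 0% = vehicle and 100% = reference inhibitor.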 The following applies: P. falciparum 3D7 crude extract, LDH APAD/NBT absorbance; at 2 µM; active compounds read high.
Assay [4] is described as follows: inhibition of 3D7 malaria parasite growth – strain 3D7 (AID 2306).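 Note: 0% = DMSO wells and 100% = chloroquine plus artemisinin control wells.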 Particulars: P. falciparum 3D7 erythrocytic growth, LDH absorbance, 72 h; at 2 µM; active compounds read high.
In assay [5] the target is Calcium-dependent protein kinase 1 (Plasmodium falciparum (isolate 3D7)) (UniProt P62344). Briefly: PfCDPK1 kinase inhibitors, biochemical, TCAMS library (AID 1159585; cut-off not given, nearly all actives have IC50 up to about 0.98 µM;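 note: inhibitors leave more ATP so luminescence rises with inhibition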). The following applies: recombinant PfCDPK1, Kinase-Glo ATP depletion luminescence.
Sequence of Calcium-dependent protein kinase 1 (Plasmodium falciparum (isolate 3D7)) (P62344 whole entry, looked up): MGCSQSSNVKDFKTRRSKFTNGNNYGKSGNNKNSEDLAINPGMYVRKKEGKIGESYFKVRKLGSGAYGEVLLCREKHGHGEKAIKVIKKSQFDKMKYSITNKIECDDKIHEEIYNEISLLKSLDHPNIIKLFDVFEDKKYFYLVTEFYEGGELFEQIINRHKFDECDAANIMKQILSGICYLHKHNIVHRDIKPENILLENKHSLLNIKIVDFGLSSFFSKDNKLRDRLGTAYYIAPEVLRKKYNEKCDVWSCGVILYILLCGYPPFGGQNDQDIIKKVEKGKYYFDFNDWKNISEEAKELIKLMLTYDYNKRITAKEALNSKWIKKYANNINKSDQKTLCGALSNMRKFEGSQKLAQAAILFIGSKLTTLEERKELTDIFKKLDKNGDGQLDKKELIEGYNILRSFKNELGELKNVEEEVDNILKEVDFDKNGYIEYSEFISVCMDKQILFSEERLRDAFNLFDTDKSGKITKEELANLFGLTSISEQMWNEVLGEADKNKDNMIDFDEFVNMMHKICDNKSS
The target in assay [6] is Plasmodium falciparum protein kinase 6 (PK6, PF3D7_1337100) (UniProt Q8IDW1). In words: PfPK6 kinase inhibitors, biochemical, TCAMS library (AID 1159586). The following applies: recombinant PfPK6, Kinase-Glo ATP depletion luminescence.
Sequence of Plasmodium falciparum protein kinase 6 (PK6, PF3D7_1337100) (Q8IDW1 1-305): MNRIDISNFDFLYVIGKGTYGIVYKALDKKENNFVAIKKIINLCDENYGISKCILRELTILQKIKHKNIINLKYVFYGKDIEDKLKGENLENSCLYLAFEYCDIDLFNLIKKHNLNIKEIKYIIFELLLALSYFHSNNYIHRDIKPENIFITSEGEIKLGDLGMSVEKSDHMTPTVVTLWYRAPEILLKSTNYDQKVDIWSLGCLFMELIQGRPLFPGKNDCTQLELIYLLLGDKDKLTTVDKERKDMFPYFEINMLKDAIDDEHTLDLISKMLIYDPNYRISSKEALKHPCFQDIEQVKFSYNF
The target of assay [7] is Protein kinase 7 (PK7), Plasmodium falciparum 3D7 (PF3D7_0213400) (UniProt Q7YTF7). In words: inhibition of Plasmodium PK7 catalytic activity – biochemical, TCAMS antimalarial set, Kinase-Glo luminescence (AID 1159587). The following applies: recombinant PfPK7, Kinase-Glo ATP depletion luminescence.
Sequence of Protein kinase 7 (PK7), Plasmodium falciparum 3D7 (PF3D7_0213400) (Q7YTF7 1-343): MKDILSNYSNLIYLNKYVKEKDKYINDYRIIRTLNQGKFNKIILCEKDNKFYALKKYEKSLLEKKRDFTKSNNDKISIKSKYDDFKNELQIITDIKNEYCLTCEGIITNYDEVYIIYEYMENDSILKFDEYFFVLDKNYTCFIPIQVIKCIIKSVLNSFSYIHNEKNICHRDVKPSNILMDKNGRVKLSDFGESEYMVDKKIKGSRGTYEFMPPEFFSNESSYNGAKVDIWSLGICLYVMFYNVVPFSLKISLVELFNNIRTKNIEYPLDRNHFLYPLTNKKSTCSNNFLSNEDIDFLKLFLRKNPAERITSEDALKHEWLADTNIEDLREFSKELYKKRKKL
For assay [8], the target named is Calcium-dependent protein kinase 4 (Plasmodium falciparum (isolate 3D7)) (UniProt Q8IBS5). In words: PfCDPK4 kinase inhibitors, biochemical, TCAMS library (AID 1159588; cut-off not given, nearly all actives have IC50 up to about 0.91 µM). Particulars: recombinant PfCDPK4, Kinase-Glo ATP depletion luminescence.
Sequence of Calcium-dependent protein kinase 4 (Plasmodium falciparum (isolate 3D7)) (Q8IBS5 whole entry, looked up): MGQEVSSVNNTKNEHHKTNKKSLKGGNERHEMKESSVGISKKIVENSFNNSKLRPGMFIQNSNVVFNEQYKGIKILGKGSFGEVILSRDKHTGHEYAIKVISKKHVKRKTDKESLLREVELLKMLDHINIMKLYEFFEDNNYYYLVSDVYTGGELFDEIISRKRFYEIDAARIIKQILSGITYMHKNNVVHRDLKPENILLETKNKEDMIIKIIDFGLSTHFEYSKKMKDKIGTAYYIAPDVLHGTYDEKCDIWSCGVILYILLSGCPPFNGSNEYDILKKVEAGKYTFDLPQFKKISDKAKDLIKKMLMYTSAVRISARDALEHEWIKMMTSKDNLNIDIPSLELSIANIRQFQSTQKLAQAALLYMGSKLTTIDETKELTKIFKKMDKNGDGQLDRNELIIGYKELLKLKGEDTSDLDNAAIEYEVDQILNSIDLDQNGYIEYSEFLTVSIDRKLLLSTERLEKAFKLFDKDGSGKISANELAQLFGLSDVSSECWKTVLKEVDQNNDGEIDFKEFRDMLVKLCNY

A number with no mark means an inactive call. For part of these data: Potency and affinity values are given separately. The source made the active and inactive calls. Unless noted, the rule behind the calls is not given here.

Sequence of L-lactate dehydrogenase (Plasmodium falciparum (isolate CDC / Honduras)) (Q27743 whole entry, looked up): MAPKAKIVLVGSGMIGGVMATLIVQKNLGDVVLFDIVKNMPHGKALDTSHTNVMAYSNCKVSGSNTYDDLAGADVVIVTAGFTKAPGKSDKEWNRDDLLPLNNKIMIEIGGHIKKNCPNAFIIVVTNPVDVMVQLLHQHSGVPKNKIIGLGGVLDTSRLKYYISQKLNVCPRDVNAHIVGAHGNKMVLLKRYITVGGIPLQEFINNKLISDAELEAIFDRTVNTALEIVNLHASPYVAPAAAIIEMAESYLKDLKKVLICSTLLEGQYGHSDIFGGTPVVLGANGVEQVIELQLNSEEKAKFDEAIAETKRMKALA

In the case of `COc1ccc(C=NNc2cc(C)nc3ccc(OC)cc23)c(OC)c1`, the growth inhibition in assay [1] is 95% (active); in assay [4], 100% (active). For the same compound, the inhibition is 23% in assay [2] and -5% in assay [3]. The result in assay [5], in assay [6], in assay [7] and in assay [8] was inactive.

With `CS(=O)(=O)c1ccccc1CNC(=O)c1ccc(-c2ccc(-c3nc4ccc(C(F)(F)F)cc4[nH]3)s2)cc1`, the growth inhibition is 76% (active) in assay [1] and 96% (active) in assay [4]. For the same compound, the inhibition in assay [2] was 90% (active); in assay [3], 9%. Besides, the outcome in assay [5], in assay [6], in assay [7] and in assay [8] was inactive.

With `Cn1ccnc1CNC(=O)c1ccc(-c2cccc(-c3nc4ccc(C(F)(F)F)cc4[nH]3)c2)cc1`, the results for the growth inhibition in assay [1] and in assay [4] were 80% (active) and 101% (active), respectively. The inhibition is 20% in assay [2] and 3% in assay [3]. Besides, the outcome in assay [5], in assay [6], in assay [7] and in assay [8] was inactive.

For the compound `CCOC(=O)c1c(CN2CCCC2)n(-c2ccccc2)c2cc(Br)c(O)cc12`, the growth inhibition was 53% (active) in assay [1] and 83% (active) in assay [4]. Moreover, the inhibition in assay [2] and in assay [3] was -2% throughout. The result in assay [5], in assay [6], in assay [7] and in assay [8] was inactive.

With `c1ccc(-c2cc(NCCCCCCCCNc3cc(-c4ccccc4)nc4ccccc34)c3ccccc3n2)cc1`, the figures for the growth inhibition in assay [1] and in assay [4] were 72% (active) and 101% (active), respectively. For the same compound, the inhibition in assay [2] is 36%; in assay [3], 1%. For the same compound, the outcome in assay [5], in assay [6], in assay [7] and in assay [8] was inactive.

Turning to `CO/C(=C/C=C/c1cc2cc(Cl)c(Cl)cc2[nH]1)C(=O)NC1CC(C)(C)N(C)C(C)(C)C1`, the results for the growth inhibition in assay [1] and in assay [4] were 85% (active) and 99% (active), respectively. Also, the inhibition in assay [2] was 58% (active); in assay [3] it was -12%. Further, the result in assay [5], in assay [6], in assay [7] and in assay [8] was inactive.

As to `O=C(Nc1ccccc1)N(Cc1ccccc1-c1cccc(CNC2CCCC2)c1)C1CCN(Cc2ccccc2)CC1`, the values for the growth inhibition in assay [1] and in assay [4] were 84% (active) and 100% (active), respectively. The inhibition is 36% in assay [2] and 3% in assay [3]. Further, the result in assay [5], in assay [6], in assay [7] and in assay [8] was inactive.

As to `COc1ccc2c(C)cc(NCCCN(C)C)nc2c1`, the growth inhibition in assay [1] is 19%; in assay [4], 95% (active). The inhibition in assay [2] is 10%; in assay [3], 3%. In addition, the result in assay [5], in assay [6], in assay [7] and in assay [8] was inactive.

`Cc1cccc2[nH]c(-c3cccc(-c4cccc(NC(=O)c5cnc[nH]5)c4)c3)nc12`: the growth inhibition in assay [1] was 91% (active); in assay [4], 100% (active). Besides, the inhibition in assay [2] was 2%; in assay [3] it was 0%. In addition, the outcome in assay [5], in assay [6], in assay [7] and in assay [8] was inactive.

Take `CC(=O)Nc1ccc(CN2CCC(CNC(=O)c3cc(-c4cccc(Cl)c4)cs3)C2)cc1` (centres undefined): the growth inhibition in assay [1] is 1%; in assay [4], 91% (active). In addition, the inhibition in assay [2] is 24%; in assay [3], 2%. Moreover, the outcome in assay [5], in assay [6], in assay [7] and in assay [8] was inactive.

Consider `C=CCN1Cc2c(O)cccc2C(c2ccc(O)c(O)c2)C1` (centres undefined), for which the growth inhibition was 6% in assay [1] and 97% (active) in assay [4]. For the same compound, the inhibition was -5% in assay [2] and 0% in assay [3]. The outcome in assay [5], in assay [6], in assay [7] and in assay [8] was inactive.

On to `O=C(CC1NC(=O)c2ccccc21)Nc1ccc(-c2ccc(-c3nc4ccc(C(F)(F)F)cc4[nH]3)cc2)cc1` (centres undefined), for which the results for the growth inhibition in assay [1] and in assay [4] were 70% (active) and 87% (active), respectively. Further, the inhibition in assay [2] is 39%; in assay [3], -2%. Further, the result in assay [5], in assay [6], in assay [7] and in assay [8] was inactive.

For the compound `Cc1cccc2[nH]c(-c3ccc(-c4ccc(NC(=O)NCc5cccc(F)c5)cc4)s3)nc12`, the growth inhibition in assay [1] was 43%; in assay [4] it was 101% (active). The inhibition in assay [2] was 70% (active); in assay [3], -6%. Also, the outcome in assay [5], in assay [6], in assay [7] and in assay [8] was inactive.

Take `Cc1ccc(Cn2c(N3CCC(C(=O)NCc4cccs4)CC3)nc3ccccc32)cc1`: the growth inhibition was 71% (active) in assay [1] and 99% (active) in assay [4]. In addition, the inhibition in assay [2] is -4%; in assay [3] it was -1%. The result in assay [5], in assay [6], in assay [7] and in assay [8] was inactive.

On to `O=S(=O)(Nc1ccc(CCN2CCC(N3CCCCC3)CC2)cc1)c1ccc(Cl)cc1`, for which the growth inhibition is 18% in assay [1] and 101% (active) in assay [4]. For the same compound, the inhibition is 23% in assay [2] and -1% in assay [3]. Also, the outcome in assay [5], in assay [6], in assay [7] and in assay [8] was inactive.

For the compound `COc1ccc2ccccc2c1C=NNc1cc(C)nc2c(C)cccc12`, the growth inhibition is 94% (active) in assay [1] and 102% (active) in assay [4]. The inhibition in assay [2] is -3%; in assay [3] it was -4%. Moreover, the result in assay [5], in assay [6], in assay [7] and in assay [8] was inactive.

For `CC(=O)Nc1ccc(CN(Cc2ccc(C)cc2)Cc2cccc(Oc3ccccc3)c2)cc1`, the growth inhibition in assay [1] was 87% (active); in assay [4] it was 84% (active). For the same compound, the inhibition in assay [2] was 34%; in assay [3], 1%. Besides, the result in assay [5], in assay [6], in assay [7] and in assay [8] was inactive.

Regarding `O=C(NC1CCCCC1)N(Cc1cccc(-c2cccc(CNC3CCCC3)c2)c1)C1CCN(Cc2ccccc2)CC1`, the results for the growth inhibition in assay [1] and in assay [4] were 90% (active) and 96% (active), respectively. The inhibition is 64% (active) in assay [2] and -7% in assay [3]. The result in assay [5], in assay [6], in assay [7] and in assay [8] was inactive.
